Results filed as inconclusive are left out. Entries that show only a call come without a potency. Unmarked numbers belong to inactive results. Calls of active or inactive are those of the source. Calls follow the shape of the dose curve; as a rule, active = well fitted inhibition curve with a large enough effect; inconclusive = small, poorly fitted or top-dose-only effect; inactive = flat fitted curve, though single readings scatter.
target: Calcium and integrin-binding protein 1 (Homo sapiens) (UniProt Q99828); experiment: Primary qHTS for Identification of Calcium Integrin Binding Protein 1 (CIB1) Competitor (AID 1508620); details: CIB1-GST / FITC-alphaIIb peptide fluorescence polarization; series mostly up to 57.7 µM;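 also: GST tagged CIB1 binding a fluorescein labelled alphaIIb integrin peptide tracer; top concentration of the series differs between compounds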
Sequence (Q99828 whole entry, looked up): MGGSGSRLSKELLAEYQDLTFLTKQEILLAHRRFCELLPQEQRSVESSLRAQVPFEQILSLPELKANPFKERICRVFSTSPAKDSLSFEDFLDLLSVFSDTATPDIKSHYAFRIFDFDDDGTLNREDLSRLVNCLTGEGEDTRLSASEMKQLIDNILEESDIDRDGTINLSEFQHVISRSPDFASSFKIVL
How it was run: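 CIB1-GST (1 uM final) and compound incubated 15 min at room temperature before adding FITC-alphaIIb peptide tracer (100 nM final). Competition for binding read by fluorescence polarization (ex 480, em 540) after another 15 min at room temperature.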

| SMILES | Potency | activity change, negative = inhibition |
| --- | --- | --- |
| C[C@@H]1CC[C@]2(C)C(C[C@@H](O)[C@H](O)[C@]23CO3)[C@@]1(C)CCc1ccoc1 (some centres undefined) | inactive | – |
| CC1CCC2(C)C(CC(O)C(O)C23CO3)C1(C)CCC1=CC(O)OC1=O (centres undefined) | inactive | – |
| CCNC(=O)CCC/C=C\C[C@@H]1[C@@H](/C=C/C(O)CCc2ccccc2)[C@@H](O)C[C@@H]1O (some centres undefined) | inactive | – |
| NC(=O)[C@H]1CCCCc2c1[nH]c1ccc(Cl)cc21 | inactive | – |
| CCOC(=O)Nc1nc2ccccc2[nH]1 | inactive | – |
| COC1C=C([C@@H]2CC=C3[C@@]4(C)C(CC[C@]32C)[C@@]2(C)C=CC(=O)C(C)(C)C2C[C@H]4OC(C)=O)C(=O)O1 (some centres undefined) | inactive | – |
| CCc1cc2c(=O)c(-c3nc4ccccc4s3)coc2c(CN2CCCCC2)c1O | inactive | – |
| CC1(C)CCCC2(C)C3=C(C(=O)OC3O)C(O)CC12 (centres undefined) | inactive | – |
| CON(C)C(=O)N1N=C(c2cc(F)ccc2F)S[C@@]1(CCCN)c1ccccc1 | inactive | – |
| CCOC(=O)c1ccc(N(C)c2csc(-c3ccccc3)n2)cc1 | inactive | – |
| C[C@]1(OC(=O)/C=C/c2ccccc2)C[C@H](O)[C@]2(O)C=CO[C@@H](O[C@@H]3O[C@H](CO)[C@@H](O)[C@H](O)[C@H]3O)C12 (some centres undefined) | inactive | – |
| CC(=O)NCCCCn1c2c(c3ccccc31)C(=O)NCC2 | inactive | – |
| OCc1ccccc1O[C@@H]1O[C@H](CO)[C@@H](O)[C@H](O)[C@H]1O | inactive | – |
| CCN(c1cc(C#CCN2CCOCC2)cc(C(=O)NCc2c(C)cc(C)[nH]c2=O)c1C)C1CCC(N(C)CCOC)CC1 (centres undefined) | inactive | – |
| CNC(=O)Nc1ccc(OC)c(NC(=O)NC(=O)c2cc(F)c(F)cc2Cl)c1 | inactive | – |
| O=C(NN1CCCCC1)c1nn(-c2ccc(Cl)cc2Cl)c(-c2ccc(C#Cc3ccc(C(F)(F)F)cc3)s2)c1CNS(=O)(=O)N1CCCC1 | inactive | – |
| COC1=CC(=O)O[C@@H](/C=C/c2ccccc2)[C@@H]1O | inactive | – |
| C[C@@H]1O[C@@H](OC[C@H]2O[C@@H](OCCc3ccccc3)[C@H](O)[C@@H](O)[C@@H]2O)[C@H](O)[C@H](O)[C@H]1O | inactive | – |
| CCC(=O)NS(=O)(=O)c1ccc(-c2c(-c3ccccc3)noc2C)cc1 | inactive | – |
| FC(F)(F)c1cc(C(F)(F)F)c2ccc3nc(-c4nnco4)cn3c2n1 | inactive | – |

| SMILES | Potency | activity change, negative = inhibition |
| --- | --- | --- |
| CC(C)CC1(C(=O)OCc2ccc(O[C@@H]3O[C@H](CO)[C@@H](O)[C@H](O)[C@H]3O)cc2)CC(=O)OC(C(=O)O)CC(=O)OCC2OC(O1)C(OC(=O)/C=C/c1ccc(O)cc1)C(O)C2O (some centres undefined) | inactive | – |
| COc1ccc([C@@H]2N[C@H](C(=O)O)Cc3c2[nH]c2ccccc32)cc1CN1CCN(c2ccccc2F)CC1 | inactive | – |
| COC(=O)C1=COC(OC2OC(CO)C(O)C(O)C2O)C2C1CC(OC(=O)C(O)CC(=O)O)C2C (centres undefined) | inactive | – |
| CC12CCC3c4ccc(O)cc4CCC3C1CCC2OC1OC(C(=O)O)C(O)C(O)C1O (centres undefined) | inactive | – |
| O=C(O)C[C@H]1CCC(=O)[C@@H]1C/C=C\CCOC1OC(CO)C(O)C(O)C1O (some centres undefined) | inactive | – |
| CC1OC(OC2C(C)OC(OC3C(OC(=O)/C=C/c4ccc(O)cc4)C(CO)OC(OC4(COC(=O)/C=C/c5ccc(O)cc5)OC(CO)C(O)C4O)C3OC3OCC(O)(CO)C3O)C(O)C2O)C(O)C(O)C1O (centres undefined) | inactive | – |
| OCCc1ccc(O[C@@H]2O[C@H](CO)[C@@H](O)[C@H](O)[C@H]2O)c(O)c1 | inactive | – |
| CC[C@H](/C=C/[C@@H](C)[C@H]1CC[C@H]2[C@@H]3CC=C4C[C@@H](O)CC[C@]4(C)[C@H]3CC[C@]12C)C(C)C | – | 1.65% [at 12.4 µM] |
| C[C@@H]1O[C@@H](O[C@H]2[C@H](OC(C#N)c3ccc(O)cc3)O[C@H](CO)[C@@H](O)[C@@H]2O)[C@H](O)[C@H](O)[C@H]1O (some centres undefined) | inactive | – |
| CC(=O)OC[C@@]12[C@H](O)C[C@@H](C)[C@]3(C[C@@H](c4ccoc4)OC3=O)[C@H]1C[C@H](O)C[C@]21CO1 | inactive | – |
| NC(=O)Nc1cc(-c2ccc(CN3CCOCC3)c(F)c2)sc1C(=O)N[C@H]1CCCNC1 | inactive | – |
| CCCCN(CCCC)C(=O)CN1C[C@H](c2ccc3c(c2)OCO3)[C@@H](C(=O)O)[C@@H]1c1ccc(OC)cc1 | inactive | – |
| OCC1=CC[C@@H]2C=CO[C@@H](O[C@@H]3O[C@H](CO)[C@@H](O)[C@H](O)[C@H]3O)[C@H]12 | inactive | – |
| NC(=O)c1cccc(-c2cc(O)cc(OC(=O)NC3CCCCC3)c2)c1 | inactive | – |
| Cc1cc(C)c(S(=O)(=O)N(Cc2ccc(-c3cccc(S(C)(=O)=O)c3)cc2)Cc2ccc(C(F)(F)F)o2)c(C)c1 | inactive | – |
| COc1cc2c(cc1O)C1(OC)Cc3ccc4c(c3C1N(C)CC2)OCO4 (centres undefined) | inactive | – |
| CC(=O)N[C@H]1[C@H](O[C@H]2CC[C@@]3(C)C(CC[C@]4(C)C3CC=C3C5CC(C)(C)CC[C@]5(C(=O)O)[C@H](O[C@@H]5O[C@H](CO)[C@@H](O)[C@H](O)[C@H]5O)C[C@]34C)C2(C)C)O[C@H](CO[C@@H]2OC[C@H](O)[C@H](O)[C@H]2O[C@@H]2OC[C@@H](O)[C@H](O)[C@H]2O)[C@@H](O)[C@@H]1O (some centres undefined) | inactive | – |
| NC1CCC(N[C@@H]2C[C@H]2c2ccccc2)CC1 (some centres undefined) | inactive | – |
| CC(=O)O[C@H]1CC[C@@]2(CI)C(=CC[C@@H]3[C@@H]2CC[C@]2(C)[C@@H]([C@H](C)CCCC(C)C)CC[C@@H]32)C1 | inactive | – |
